# Measured values: PubChem BioAssay
# Calls of active or inactive are those of the source. How the calls were made is not given here.
# Molecular target: Pantothenate synthetase (Mycobacterium tuberculosis (strain ATCC 25618 / H37Rv)) (UniProt P9WIL5)
# Assay: Recombinant Mtb pantothenate synthetase (PanC) inhibitors, coupled enzyme, confirmatory (AID 375);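 further: 0% = full reaction with vehicle and 100% = no enzyme background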
# Details: coupled enzyme assay; at 10 µM, hits give high values
# Pantothenate synthetase (Mycobacterium tuberculosis (strain ATCC 25618 / H37Rv)), sequence (P9WIL5 whole entry, looked up): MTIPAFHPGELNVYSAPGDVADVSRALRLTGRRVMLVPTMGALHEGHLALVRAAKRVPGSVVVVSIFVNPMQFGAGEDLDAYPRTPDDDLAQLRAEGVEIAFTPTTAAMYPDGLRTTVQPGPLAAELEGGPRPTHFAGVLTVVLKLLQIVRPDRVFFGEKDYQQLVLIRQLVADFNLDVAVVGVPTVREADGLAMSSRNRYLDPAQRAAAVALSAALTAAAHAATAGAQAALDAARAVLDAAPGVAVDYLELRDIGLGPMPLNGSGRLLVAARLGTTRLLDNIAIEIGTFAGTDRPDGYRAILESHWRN
row,Structure (SMILES),inhibition
1,CCc1cc2c(NCCC(=O)O)nc(C)nc2s1,1% (inactive)
2,COc1ccc(-c2nnc(SCC(=O)NC(C)c3ccccc3)o2)cc1 (stereo not given),0% (inactive)
3,Cc1ccc(CNC(=O)COC(=O)c2c(C)noc2C)cc1,0% (inactive)
4,COc1ccc(C2c3c(oc4ccccc4c3=O)C(=O)N2Cc2ccncc2)cc1OC (stereo not given),6% (inactive)
5,O=C(c1ccc2nc(N3CCOCC3)sc2c1)N1CCCC1,13% (inactive)
6,O=C(CS(=O)(=O)c1cn(Cc2ccc(Cl)cc2)c2ccccc12)N1CCCC1,6% (inactive)
7,CCN(Cc1cc2cc(OC)ccc2[nH]c1=O)C(=O)c1ccncc1,4% (inactive)
8,CCSc1nnc(NC(=O)CCNS(=O)(=O)c2cc(Br)cnc2N)s1,3% (inactive)
9,CCOc1ccc(N(CC(=O)Nc2ccc(F)c(F)c2)S(=O)(=O)c2c(C)noc2C)cc1,4% (inactive)
10,CCc1nc2c(cnn2-c2ccc(Cl)cc2)c(=O)n1-c1ccc2c(c1)OCCO2,2% (inactive)
11,CCOC(=O)CCC(=O)c1c(C)oc2ccc(OC)cc12,4% (inactive)
12,COc1ccc2nc(C)cc(N3CCOCC3)c2c1,0% (inactive)
13,C/C(N)=C(/C#N)C(=O)CSc1nnc(Nc2c(C)cccc2C)s1,9% (inactive)
14,Cc1cccc(NC(=O)c2cc3n(n2)C(C(F)(F)F)CC(c2ccc4c(c2)OCO4)N3)c1 (stereo not given),4% (inactive)
15,CC(=O)O[C@]1(C(C)=O)CC[C@H]2[C@@H]3C=C(Cl)C4=CC(=O)CC[C@]4(C)[C@H]3CC[C@@]21C,0% (inactive)
16,Cc1ccc(S(=O)(=O)N(CCO)c2cc3c(s2)CCCC3)cc1,0% (inactive)
17,CS(=O)(=O)N(CC(=O)N1CCCCCC1)c1ccc(Br)cc1,0% (inactive)
18,O=C(Nc1cccc(Cl)c1)N1CCN(c2ncccn2)CC1,1% (inactive)
19,Cc1ccc(-c2nc(N)n(C(=O)c3cccnc3)n2)cc1,0% (inactive)
20,CN1[C@@H]2CC(OC(=O)[C@H](CO)c3ccccc3)C[C@H]1[C@@H]1O[C@@H]12 (stereo not given in full),0% (inactive)

row,Structure (SMILES),inhibition
1,CCOC(=O)CCCn1nc(C)n2c(cc3sccc32)c1=O,5% (inactive)
2,CC1CNCCN1S(=O)(=O)c1cccc2cnccc12 (stereo not given),5% (inactive)
3,CCOC(=O)C1CCN(c2c(N3CCCCCC3)c(=O)c2=O)CC1,2% (inactive)
4,COc1cc(OC)c(-c2nn3c(C4CCCCC4)nnc3s2)cc1OC,0% (inactive)
5,COc1ccc(OC)c(Nc2cc(-c3ccccc3)nc(N)n2)c1,1% (inactive)
6,CN1CCCN=C1COC(=O)C(O)(c1ccccc1)C1CCCCC1 (stereo not given),0% (inactive)
7,COc1cc2[nH]c(=O)n(CCC(=O)N3CCc4ccccc4C3)c(=O)c2cc1OC,0% (inactive)
8,COCc1cc(=O)[nH]c(Nc2nc3ccccc3o2)n1,0% (inactive)
9,Cc1ccc(C2C3CN(C(C)C)CC=C3C(C#N)=C(N)C2(C#N)C#N)cc1 (stereo not given),0% (inactive)
10,COc1ccc(-n2nnc3c(=O)n(C/C=C/c4ccccc4)cnc32)cc1,2% (inactive)
11,COc1ccc(S(=O)(=O)Nc2ccccc2SC)cc1C,0% (inactive)
12,COc1ccc(-c2nnc(-c3ccc(N)cc3)o2)cc1,4% (inactive)
13,Cc1ccc(Nc2nc(CSc3nnnn3C)cs2)cc1,0% (inactive)
14,CC(C)CNC(=O)c1c(N)n(/N=C/c2ccccn2)c2nc3ccccc3nc12,0% (inactive)
15,Cc1cc(C)n(S(=O)(=O)Cc2ccccc2)n1,0% (inactive)
16,Cn1c2c(c(=O)[nH]c1=O)C(NC(=O)c1ccco1)(C(F)(F)F)C(=O)N2 (stereo not given),0% (inactive)
17,Cc1cc2ncn(S(=O)(=O)c3ccc(S(=O)(=O)N4CCOCC4)cc3)c2cc1C,5% (inactive)
18,CCOc1ccc(-c2nnn(CC(=O)N3CCN(c4ccc(F)cc4)CC3)n2)cc1OCC,0% (inactive)
19,O=C(CN(Cc1ccco1)C(=O)c1cc(=O)[nH]c2ccccc12)Nc1ccccc1Br,0% (inactive)
20,COCCNc1oc(-c2ccc(C)cc2)nc1C#N,0% (inactive)
